Most compounds without a hit are left out; they make up all but 2.4% or so of the library.
M1 antag: blocks human M1 muscarinic receptor. inhibition, % at 3 µM. 360,000 tested, 1.3% active. P11229. CHO-K1 hM1, Fluo-8 calcium fluorescence, ACh EC80 antagonist;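 active = percent inhibition above its own plate's cutoff, namely the mean of that plate's compound wells plus 3 SD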;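 note: peak over basal fluorescence ratio during 140 s after agonist addition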
Target sequence (P11229 whole entry, looked up): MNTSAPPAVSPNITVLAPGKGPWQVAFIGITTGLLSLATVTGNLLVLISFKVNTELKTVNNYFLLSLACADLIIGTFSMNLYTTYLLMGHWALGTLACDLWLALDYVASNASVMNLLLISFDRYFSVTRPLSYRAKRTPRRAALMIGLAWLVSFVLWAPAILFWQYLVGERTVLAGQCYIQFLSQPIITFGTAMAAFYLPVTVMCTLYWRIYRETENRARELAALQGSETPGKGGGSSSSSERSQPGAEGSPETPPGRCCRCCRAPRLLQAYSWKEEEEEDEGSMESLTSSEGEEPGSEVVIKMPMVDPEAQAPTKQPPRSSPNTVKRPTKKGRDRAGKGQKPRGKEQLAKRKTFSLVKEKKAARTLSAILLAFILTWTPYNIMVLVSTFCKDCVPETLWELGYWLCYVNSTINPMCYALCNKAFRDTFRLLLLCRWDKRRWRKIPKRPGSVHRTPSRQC
M1 PAM parental: nonselective activator or artifact in parental CHO-K1 calcium assay; ATP EC20, Fluo-8 calcium fluorescence; 0% at ATP EC20, 100% at ATP max; activation, % at 3 µM; 360,000 tested, 0.02% active; AID 602247;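 active = activation above the run cutoff, the mean activation of all test compounds plus 3 SD, cut at about 40% in these data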;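 note: peak over basal fluorescence ratio in a 140 s read after ATP addition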
M1 ag parental: counter-screen for M1 agonists: effect in parental CHO-K1 cells. 360,000 tested, 0.48% active. activation, % at 3 µM. Fluo-8 calcium fluorescence; scaled to maximal ATP response, vehicle zero; in the data active = activation above about 15%;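 note: untransfected CHO-K1 host cells lacking M1 receptor as counterscreen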
M1 ag: agonists of human M1 muscarinic receptor; CHO-K1 hM1, Fluo-8 calcium fluorescence, agonist mode; 0% DMSO, 100% acetylcholine EC100; 360,000 tested, 0.33% active; activation, % at 3 µM; P11229; AID 588814;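 active = activation above the run's mean compound activation plus 3 SD, cut at about 16% in these data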;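 note: peak over basal fluorescence ratio within a 140 s kinetic read after compound addition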
M1 PAM: positive allosteric modulators of human M1 muscarinic receptor; P11229; CHO-K1 hM1, Fluo-8 calcium fluorescence, ACh EC20; 0% = ACh EC20, 100% = maximal ACh; activation, % at 3 µM; 360,000 tested, 0.088% active; in the data active = activation above about 19%, passing the limit was not always enough
CHO-K1 Ca antag: counter-screen for M1 antagonists: effect in parental CHO-K1 cells. ATP-induced calcium, Fluo-8 fluorescence. 360,000 tested, 0.6% active. inhibition, % at 3 µM;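 active = inhibition above a per-plate cutoff, the plate's mean sample inhibition plus 3 SD, cut at about 24% in these data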
Numbers stand for hits; – = inactive; ! = not active in a repeat.

SMILES | M1 antag | M1 PAM parental | M1 ag parental | M1 ag | M1 PAM | CHO-K1 Ca antag
O=C1NC(=O)N(c2ccccc2F)C(=O)/C1=C/c1ccc(Sc2nc3ccccc3[nH]2)o1 | – | – | 15.6 | 17.5 | – | –
O=C(OC1CCN(CCCl)CC1)C(c1ccccc1)c1ccccc1 | – | – | – | – | – | –
C#CC[N+]1(C)[C@@H]2CC(OC(=O)C(CO)c3ccccc3)C[C@H]1C(O)C2 (stereo not given in full) | 100.7 | – | – | – | – | –
CN1CCc2nc(N)c(C#N)c(-c3ccccc3)c2C1 | 33.7 | – | – | – | – | –
O=C(NCC1=C(c2ccc3ccccc3c2)C[C@@H]2CC[C@H]1N2Cc1ccco1)c1ccncc1 | – | – | – | – | – | –
C[N+]1(C)[C@@H]2CC[C@H]1CC(OC(=O)C(c1ccccc1)c1ccccc1)C2 (stereo not given in full) | 101.5 | – | – | – | – | –
Oc1cc(Cl)c(Cl)c(Cl)c1Cl | – | – | – | – | – | –
COc1ccc(N2C(=O)/C(=C/c3ccc(N(C)C)o3)C(=O)NC2=S)cc1 | – | – | – | – | – | –
Clc1ccc(C[n+]2c(-c3ccccc3)cc(-c3ccccc3)cc2-c2ccccc2)cc1 | 36.2 | – | – | – | – | –
CCCCCSc1cc(OC)c(CCNC)cc1OC | 36.1 | – | – | – | – | –
Cn1cnnc1Sc1cc(N2CCNCC2)ccc1[N+](=O)[O-] | – | – | – | – | – | –
Oc1cc(Cl)c(Cl)c(Cl)c1 | 23.1 | – | – | – | – | –
CCC(=NCCc1c[nH]c2ccccc12)c1c(O)n(C)c(=O)n(C)c1=O | 26.1 | – | 15.8 | – | – | 24.0
CC[n+]1c(/C=C/C=C/c2ccc(N(C)C)cc2)sc2ccccc21 | 68.6 | – | – | – | – | 33.8
CC(C)(C)c1cc(C=C(C#N)C#N)cc(C(C)(C)C)c1O | – | – | – | – | – | 31.3
CS(=O)(=O)c1ccc(C2=C(CNC(=O)c3cccs3)[C@H]3CC[C@@H](C2)N3Cc2ccco2)cc1 | – | – | – | – | – | –
CN1CCC(O)(c2ccc(Cl)cc2)C(C(=O)c2ccc(Cl)cc2)C1 (stereo not given) | 30.3 | – | – | – | – | –
COc1ccccc1OCC#CCN1CCCCCC1 | 32.9 | – | – | – | – | –
COC(=O)c1ccc(N2CCN(C)CC2)c([N+](=O)[O-])c1 | – | – | 19.2 | – | – | –
O=P(NCc1ccccc1)(Oc1ccccc1)Oc1ccccc1 | – | – | – | – | – | –
CC[N+](CC)(CC)CCCOC(=O)C(O)(c1ccccc1)C1CCCCC1 (stereo not given) | 99.2 | – | – | – | – | –
O=[N+]([O-])NC1=NCCN1Cc1ccc(Cl)nc1 | – | – | – | – | – | –
COc1ccccc1OCC#CCN1CCOCC1 | – | – | – | – | – | –
O=C1NC(=O)C2(C(=O)N1)C(c1ccc(F)cc1)NC(=S)NC2c1ccc(F)cc1 (stereo not given) | – | – | – | – | – | –
O=C1CC(=O)N(c2cccc(F)c2)C(=O)N1 | – | – | – | – | – | –
SMILES | M1 antag | M1 PAM parental | M1 ag parental | M1 ag | M1 PAM | CHO-K1 Ca antag
C#C[C@]1(O)CCC2C3C(=O)C=C4C=CCC[C@]4(C)C3CC[C@@]21C (stereo not given in full) | – | – | – | – | – | –
O=c1[nH]c(=O)n(CCC2=CCCCC2)c(O)c1/C=N/N1CCOCC1 | – | – | – | – | – | 24.7
C[C@]12CCC3C(CC[C@@H]4C[C@@H](O)CC[C@]34C)C1CC[C@@H]2O (stereo not given in full) | – | – | – | – | – | –
CN1CCN(c2ccc([N+](=O)[O-])cc2Cl)CC1 | – | – | – | – | – | –
NCCc1ccc(OCc2ccccc2)c(OCc2ccccc2)c1 | – | – | 15.9 | – | – | –
O=C(Nc1cccc(Cl)c1)OC1CN2CCC1CC2 (stereo not given) | – | – | 16.5 | – | – | 44.9
CCCCCSc1cc(OC)c(CCN(C)C)cc1OC | 49.2 | – | – | – | – | –
COc1ccc(OCC#CCN2CCCCCC2)cc1 | – | – | – | – | – | –
COC(=O)CNC(=O)c1cn(CCC#N)nc1-c1ccc(F)cc1 | – | – | – | – | – | –
CCN(CC)c1ccc(C=C2C(=O)N(C)C(=S)N(C)C2=O)o1 | – | – | – | – | – | –
O=C(COC(=O)Cc1ccccc1)NC12CC3CC(CC(C3)C1)C2 | – | – | – | – | – | –
Cc1ccc(C(C)C)c(OCC#CCN2CCCC2)c1 | 89.6 | – | – | – | – | –
Cc1nn(Cc2ccccc2Cl)c(C)c1C(=O)OCC(=O)NC1CCCC(C)C1C (stereo not given) | – | – | – | – | – | –
CC1(C)CN=C(Nc2ccc(F)c(Cl)c2)S1 | – | – | 29.8 | – | – | –
O=C(Nc1ccc(Cl)cc1)OC1CN2CCC1CC2 (stereo not given) | – | – | – | – | – | –
COc1ccc2ccccc2c1CNCCc1ccccc1 | – | – | – | – | – | –
O=C1Nc2ccccc2C(c2ccccc2)=NC1O (stereo not given) | – | – | – | – | – | –
CCN(CC)c1ccc(/C=C2\C(=O)NC(=S)N(C)C2=O)o1 | – | – | 19.0 | – | – | –
CCOC(=O)c1cccc(C2=C(CNC(C)=O)[C@H]3CC[C@@H](C2)N3Cc2ccccc2)c1 | 31.1 | – | – | – | – | –
N#CC(C#N)=Cc1ccc(N2CCOCC2)cc1 | – | – | – | – | – | –
CC[n+]1c(/C=C/N(C)c2ccccc2)sc2ccc(Cl)cc21 | 64.2 | – | – | – | – | –
O=C1C=CC(=O)C2C1C1(Cl)C(Cl)=C(Cl)C2(Cl)C1(Cl)Cl (stereo not given) | – | – | – | – | – | –
c1ccc(C(OCCN2CCNCC2)c2ccccc2)cc1 | 69.7 | – | – | – | – | –
O=c1[nH]c(=S)n(Cc2ccc(F)cc2)c(O)c1C=NCC1CCCO1 (stereo not given) | – | – | – | – | – | –
CCOC(=O)C1CCCN(c2ccc([N+](=O)[O-])c3nonc23)C1 (stereo not given) | 70.1 | – | 156.6 | 297.9 | – | 51.5
Cc1ccc(S(=O)(=O)N[C@@H](CCCCN)C(=O)CCl)cc1 | – | – | – | – | – | –
COc1cccc(CNC2CN3CCC2CC3)c1OC (stereo not given) | 73.1 | – | – | – | – | –
C[C@]12CCC3C(CC[C@H]4C[C@@H](O)CC[C@]34C)C1CC[C@@H]2N (stereo not given in full) | – | – | 18.6 | – | – | –
FC(F)(F)c1ccc2c(c1)N(CCCN1CCN(CCCl)CC1)c1ccccc1S2 | 42.5 | – | – | – | – | –
CCCCCCCSc1cc(OC)c(CCNC)cc1OC | – | – | – | – | – | –

Source: PubChem BioAssay (The Scripps Research Institute Molecular Screening Center)
